Laboratory results as given in PubChem BioAssay AID1159580 (chemical genetic matrix, 2015).
Several values for one entry are separate records, joined by “and”; a condition that tells them apart may be missing. Equal entries are not always repeated. Hit rate of the full screen: of about 5,500 compounds, about 2,000 (36%) were called active. Roughly 18% stayed inconclusive and do not appear here. No stated cut-off is given here; in the data, active means normalized growth mostly below about 0.91 (no sharp cut-off); inconclusive means no clear call, values can overlap the other calls; inactive means mostly above about 0.92. The list shows a part of the results.

Assay: chemical genetic growth profiling, strain panel (AID 1159580);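 further: tested at 20 µM; growth read once vehicle control cultures reached saturation at 30 °C; 1 = growth at the plate median or of vehicle wells; lower values mean less growth of the strain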
Conditions: S. cerevisiae deletion strains, growth OD

Measured: normalized growth

C=C1CC[C@H](O)C/C1=C/C=C1\CCC[C@]2(C)C([C@H](C)/C=C/[C@H](C)C(C)C)CC[C@@H]12 (stereo not given in full)
inactive: locus YAL013W, strain DEP1, hits give low values 0.977 | locus YAL021C, strain ccr4, hits give low values 1.05 | locus YAL026C, strain drs2, hits give low values 1 | locus YAL030W, strain snc1, hits give low values 1.02 | locus YBL061C, strain skt5, hits give low values 1.02 | locus YBR009C, strain hhf1, hits give low values 0.991 | locus YBR021W, strain FUR4, hits give low values 1.04 | locus YBR023C, strain chs3, hits give low values 0.998 | locus YBR171W, strain sec66, hits give low values 1.01 | locus YBR229C, strain ROT2, hits give low values 0.944 | locus YBR231C, strain swc5, hits give low values 0.995 | locus YBR279W, strain paf1, hits give low values 1.01 | locus YCL011C, strain gbp2, hits give low values 1.02 | locus YCL016C, strain dcc1, hits give low values 0.995 | locus YCL029C, strain bik1, hits give low values 0.968 | locus YCL069W, strain vba3, hits give low values 1.01 | locus YCR088W, strain abp1, hits give low values 1.03 | locus YDL005C, strain med2, hits give low values 1 | locus YDL035C, strain GPR1, hits give low values 0.929 | locus YDL040C, strain nat1, hits give low values 1.02 | locus YDL074C, strain BRE1, hits give low values 0.961 | locus YDL101C, strain DUN1, hits give low values 0.976 | locus YDL185W, strain tfp1, hits give low values 0.981 | locus YDL192W, strain arf1, hits give low values 0.976 | locus YDR001C, strain nth1, hits give low values 1.03 | locus YDR069C, strain doa4, hits give low values 1.03 | locus YDR101C, strain arx1, hits give low values 0.948 | locus YDR137W, strain rgp1, hits give low values 0.939 | locus YDR150W, strain NUM1, hits give low values 0.977 | locus YDR159W, strain sac3, hits give low values 1.02 | locus YDR162C, strain NBP2, hits give low values 0.863 | locus YDR195W, strain ref2 1.03 | locus YDR297W, strain sur2, hits give low values 1.01 | locus YDR318W, strain mcm21, hits give low values 0.98 | locus YDR334W, strain swr1, hits give low values 1.03 | locus YDR335W, strain msn5, hits give low values 1.03 | locus YDR388W, hits give low values 0.977 | locus YDR392W, strain spt3, hits give low values 0.911 | locus YDR502C, strain sam2, hits give low values 0.998 | locus YEL003W, strain gim4, hits give low values 1.03 | locus YEL037C, strain rad23, hits give low values 1.01 | locus YEL061C, strain CIN8 (second series), hits give low values 1.03 | locus YEL061C, strain CIN8, hits give low values 0.982 | locus YER015W, strain faa2, hits give low values 1.01 | locus YER016W, strain bim1, hits give low values 1.02 | locus YER110C, hits give low values 0.977 | locus YER111C, strain swi4, hits give low values 0.996 | locus YER155C, strain BEM2 (second series), hits give low values 1.06 | locus YER155C, strain BEM2, hits give low values 0.997 | locus YER167W, strain BCK2, hits give low values 0.999 | locus YFR010W, strain ubp6, hits give low values 1.02 | locus YGL078C, strain dbp3, hits give low values 0.972 | locus YGL086W, strain mad1, hits give low values 0.958 | locus YGL167C, strain pmr1, hits give low values 1.03 | locus YGL173C, strain kem1, hits give low values 1.04 | locus YGL227W, strain vid30, hits give low values 1.01 | locus YGL240W, strain doc1, hits give low values 1.03 | locus YGL248W, strain PDE1, hits give low values 0.978 | locus YGL253W, strain hxk2, hits give low values 0.989 | locus YGR078C, strain PAC10, hits give low values 0.974 | locus YGR135W, strain pre9, hits give low values 1.03 | locus YGR252W, strain gcn5, hits give low values 1.08 | locus YHR013C, strain ard1, hits give low values 1.07 | locus YHR027C, strain rpn1, hits give low values 1.03 | locus YHR030C, strain SLT2, hits give low values 0.998 and 0.979 | locus YHR079C, strain IRE1 (second series), hits give low values 0.964 | locus YHR079C, strain IRE1, hits give low values 0.997 | locus YHR094C, strain hxt1, hits give low values 0.978 | locus YHR129C, strain ARP1, hits give low values 0.988 | locus YHR142W, strain chs7, hits give low values 1 | locus YHR200W, strain rpn10, hits give low values 0.981 | locus YIL066C, strain RNR3, hits give low values 0.968 | locus YIL073C, strain SPO22, hits give low values 0.994 | locus YIL125W, strain kgd1, hits give low values 0.98 | locus YIR030C, strain dcg1, hits give low values 0.984 | locus YJL092W, strain hpr5, hits give low values 1.02 | locus YJL095W, strain BCK1 (second series), hits give low values 1.02 | locus YJL095W, strain BCK1, hits give low values 0.959 and 1 | locus YJL115W, strain asf1, hits give low values 1.02 | locus YJL129C, strain trk1, hits give low values 1.02 | locus YJL134W, strain LCB3, hits give low values 0.982 | locus YJL154C, strain vps35, hits give low values 1.03 | locus YJL164C, strain tpk1, hits give low values 1.01 | locus YJL166W, strain qcr8, hits give low values 1 | locus YJL168C, strain set2, hits give low values 0.991 | locus YJL187C, strain SWE1 (second series), hits give low values 0.965 | locus YJR043C, strain POL32, hits give low values 0.956 | locus YJR066W, strain TOR1, hits give low values 0.891 | locus YJR075W, strain HOC1, hits give low values 0.979 | locus YKL009W, strain mrt4, hits give low values 0.935 | locus YKL068W, hits give low values 0.994 | locus YKL085W, strain MDH1 (second series), hits give low values 0.993 | locus YKL085W, strain MDH1, hits give low values 0.993 | locus YKL160W, strain elf1, hits give low values 1.01 | locus YKR001C, strain vps1, hits give low values 0.949 | locus YKR026C, strain gcn3, hits give low values 1.02 | locus YKR091W, strain srl3, hits give low values 1.01 | locus YLL001W, strain dnm1, hits give low values 1.02 | locus YLL026W, hits give low values 1.01 | locus YLL041C, strain sdh2, hits give low values 1.03 | locus YLR027C, strain aat2, hits give low values 1.01 | locus YLR039C, strain RIC1, hits give low values 0.777 | locus YLR058C, strain SHM2, hits give low values 0.978 | locus YLR102C, strain apc9, hits give low values 0.991 | locus YLR113W, strain HOG1, hits give low values 1.02 | locus YLR221C, strain rsa3, hits give low values 1.02 | locus YLR258W, strain gsy2, hits give low values 1.01 | locus YLR262C, strain YPT6 (second series), hits give low values 0.907 | locus YLR262C, strain YPT6, hits give low values 0.758 | locus YLR268W, strain sec22, hits give low values 0.937 | locus YLR320W, strain mms22, hits give low values 0.987 | locus YLR330W, strain CHS5, hits give low values 0.984 | locus YLR342W, strain FKS1 (second series), hits give low values 0.991 | locus YLR342W, strain FKS1, hits give low values 1.01 | locus YLR357W, strain rsc2, hits give low values 1.05 | locus YLR370C, strain arc18, hits give low values 1.04 | locus YLR371W, strain rom2, hits give low values 1.01 | locus YLR384C, strain iki3, hits give low values 1.02 | locus YLR418C, strain cdc73, hits give low values 0.985 | locus YML016C, strain PPZ1, hits give low values 0.984 | locus YML032C, strain rad52, hits give low values 0.979 | locus YML120C, strain ndi1, hits give low values 1.03 | locus YML124C, strain tub3, hits give low values 0.985 | locus YMR058W, strain fet3, hits give low values 1 | locus YMR078C, strain ctf18, hits give low values 0.984 | locus YMR125W, strain sto1, hits give low values 1.02 | locus YMR129W, hits give low values 1.02 | locus YMR205C, strain PFK2, hits give low values 1.02 | locus YMR223W, strain ubp8, hits give low values 1.01 | locus YMR231W, strain pep5, hits give low values 1 | locus YMR263W, strain SAP30, hits give low values 0.976 | locus YMR307W, strain GAS1, hits give low values 0.923 | locus YNL067W, strain RPL9B, hits give low values 0.982 | locus YNL071W, strain lat1, hits give low values 0.983 | locus YNL183C, strain NPR1, hits give low values 0.98 | locus YNL209W, strain ssb2, hits give low values 1.01 | locus YNL233W, strain BNI4, hits give low values 0.993 | locus YNL248C, strain rpa49, hits give low values 1.02 | locus YNL250W, strain rad50, hits give low values 0.993 | locus YNL271C, strain bni1, hits give low values 0.967 | locus YNL298W, strain CLA4, hits give low values 0.969 | locus YNL307C, strain MCK1, hits give low values 0.989 | locus YNL322C, strain KRE1 (second series), hits give low values 1.03 | locus YNL322C, strain KRE1, hits give low values 0.999 | locus YNR049C, strain mso1, hits give low values 1.02 | locus YNR052C, strain pop2, hits give low values 0.981 | locus YOL006C, strain TOP1, hits give low values 0.967 | locus YOL012C, strain htz1 1.45 | locus YOL147C, strain pex11, hits give low values 0.993 | locus YOR001W, strain rrp6, hits give low values 1 | locus YOR061W, strain CKA2, hits give low values 0.953 | locus YOR069W, strain VPS5, hits give low values 0.98 | locus YOR070C, strain gyp1, hits give low values 1.01 | locus YOR080W, strain dia2, hits give low values 1.01 | locus YOR083W, strain WHI5, hits give low values 0.985 | locus YOR106W, strain vam3, hits give low values 1.04 | locus YOR136W, strain idh2, hits give low values 0.981 | locus YOR144C, strain elg1, hits give low values 0.989 | locus YOR184W, strain ser1, hits give low values 0.939 | locus YOR231W, strain MKK1, hits give low values 1.02 | locus YOR265W, strain rbl2, hits give low values 1.01 | locus YOR270C, strain vph1, hits give low values 0.873 | locus YOR290C, strain snf2, hits give low values 1.02 | locus YOR316C, strain cot1, hits give low values 0.978 | locus YPL051W, strain arl3, hits give low values 1.01 | locus YPL055C, strain LGE1, hits give low values 1.01 | locus YPL078C, strain atp4, hits give low values 1.01 | locus YPL106C, strain sse1, hits give low values 1.09 | locus YPL240C, strain hsp82, hits give low values 1.01 | locus YPL256C, strain CLN2, hits give low values 1.01 | locus YPR119W, strain clb2, hits give low values 0.982 | locus YPR141C, strain kar3, hits give low values 0.981 | locus YPR163C, strain tif3, hits give low values 0.992 | locus YPR167C, strain met16, hits give low values 0.985 | strain wtn01, hits give low values 0.981
